Results filed as inconclusive are left out. Activity calls are given as the source filed them. Unless noted, the call rests on the fitted dose curve; in most records, active means well fitted curve in either direction with a large enough effect (not every such curve was filed as active); inconclusive means small, poorly fitted or top-dose-only effect, or another doubt; inactive means flat fitted curve, though single readings scatter.
Tests used:
[1] = target: Lysosomal acid glucosylceramidase (Homo sapiens) (UniProt P04062); test: Glucocerebrosidase-p2 (AID 348; in the data active means potency below about 10 µM; further: potency means the concentration at half of the fitted maximal effect); settings: purified GBA, blue fluorogenic substrate, 40 min
Sequence of Lysosomal acid glucosylceramidase (Homo sapiens) (P04062 whole entry, looked up): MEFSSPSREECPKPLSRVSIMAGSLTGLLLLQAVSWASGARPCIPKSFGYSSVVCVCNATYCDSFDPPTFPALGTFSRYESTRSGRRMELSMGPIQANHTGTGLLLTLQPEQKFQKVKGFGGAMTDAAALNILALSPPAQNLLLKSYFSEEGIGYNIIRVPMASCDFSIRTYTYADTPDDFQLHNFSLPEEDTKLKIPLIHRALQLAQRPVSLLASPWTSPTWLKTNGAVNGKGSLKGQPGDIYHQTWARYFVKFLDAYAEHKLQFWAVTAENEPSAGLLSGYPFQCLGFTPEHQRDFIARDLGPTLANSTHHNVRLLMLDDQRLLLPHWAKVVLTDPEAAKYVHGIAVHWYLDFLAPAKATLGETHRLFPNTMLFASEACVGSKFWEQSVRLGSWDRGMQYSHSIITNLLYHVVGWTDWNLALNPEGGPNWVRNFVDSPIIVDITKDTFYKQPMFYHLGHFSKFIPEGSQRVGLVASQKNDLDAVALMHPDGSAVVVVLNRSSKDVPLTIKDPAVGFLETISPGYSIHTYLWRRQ
Summary of the method: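 Compounds titrated from 0.6 nM upwards against 0.2 nM enzyme in pH 5.9 citric acid/KH2PO4, taurocholate, tween-20; blue fluorogenic substrate 80 uM, 40 min room temperature, stopped and read Ex 365/Em 440 for AC50.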

[2] = AP1 Signaling Pathway (AID 357); settings: ME-180 AP-1-bla reporter, EGF-induced, beta-lactamase ratio, 5 h; at 7.69 µM (top of the series) unless noted;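 further: ME-180 reporter cells stimulated with EGF at its EC50 level; on the % scale 0 is the no-effect control and ±100 the full control effect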
Summary of the method: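 Cells are seeded overnight, exposed to compound titrations and an EC50 level of EGF for 5 hours at 37 °C, then loaded with CCF4 dye for 2.5 hours. Beta-lactamase activity under the AP-1 element is read as a blue/green ratio.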

[3] = target: Cytochrome P450 1A2 (Homo sapiens) (UniProt P05177); test: p450-cyp1a2 (AID 410; calls by dose curve; further: potency means the concentration at half of the fitted maximal effect); settings: recombinant CYP1A2, luciferin-ME demethylation, luminescence; series mostly up to 57 µM
Sequence of Cytochrome P450 1A2 (Homo sapiens) (P05177 whole entry, looked up): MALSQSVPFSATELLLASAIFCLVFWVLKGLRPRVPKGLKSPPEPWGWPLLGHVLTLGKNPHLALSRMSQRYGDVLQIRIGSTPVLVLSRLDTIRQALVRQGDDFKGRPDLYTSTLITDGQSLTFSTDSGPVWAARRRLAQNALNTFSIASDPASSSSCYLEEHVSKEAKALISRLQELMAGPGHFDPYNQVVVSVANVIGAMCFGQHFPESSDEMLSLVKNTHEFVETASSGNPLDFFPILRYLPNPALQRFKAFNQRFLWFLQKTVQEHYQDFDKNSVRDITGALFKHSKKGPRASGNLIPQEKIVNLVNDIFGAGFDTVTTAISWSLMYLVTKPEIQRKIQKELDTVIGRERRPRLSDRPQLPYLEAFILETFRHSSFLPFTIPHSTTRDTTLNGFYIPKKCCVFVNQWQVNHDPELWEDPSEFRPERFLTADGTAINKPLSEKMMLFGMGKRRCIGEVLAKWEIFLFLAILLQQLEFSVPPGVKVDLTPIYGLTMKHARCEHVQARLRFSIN
Summary of the method: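 Inhibition was calculated relative to 57 uM furafylline (full inhibition). The reaction used human CYP1A2 at 20nM with Luciferin-ME at its Km, 100uM, driven by an NADPH-regenerating system for 60 min at room temperature.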

[4] = NFAT Signaling Pathway (AID 444); settings: Jurkat NFAT-bla M1, carbachol, beta-lactamase ratio, 5 h; at 7.69 µM (top of the series) unless noted;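 further: carbachol stimulus at about its EC50 of 1 µM final; on the % scale 0 is the no-effect control and ±100 the full control effect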
Summary of the method: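 Read-out: CCF4 FRET ratio (460 nm/530 nm) after 1 h RT dye loading, used for %activity and AC50 from titration series. Cells: Jurkat NFAT-β-lactamase/M1 line, treated with compound plus 1 uM carbachol for 5 h, 37 °C.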

[5] = Stat Signaling Pathway (AID 446); settings: ME-180 SIE beta-lactamase reporter, IL-6 stimulated, 5 h; at 7.69 µM (top of the series) unless noted;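 further: ME-180 cervical cancer cells given 40 pM IL-6 alongside compound; SIE-controlled beta-lactamase reporter measured as 460/530 nm FRET emission ratio; on the % scale 0 is the no-effect control and ±100 the full control effect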
Summary of the method: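 Reporter line: ME-180 cervical carcinoma, SIE-beta-lactamase. Treatment: compound with 40 pM IL-6, 5 hrs, 37 C, in low-serum OPTI-MEM with 10 mM HEPES pH 7.3. Detection: 460/530 nm fluorescence.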

[6] = target: Glucocorticoid receptor (Homo sapiens) (UniProt P04150); test: GR-GFP Redistribution (AID 450;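 active means compounds whose dose series gives a full or clear partial fitted curve of increased nuclear translocation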; further: potency means the concentration at half of the fitted maximal effect); settings: U2OS GR-GFP nuclear translocation, laser cytometry, 2 h
Sequence of Glucocorticoid receptor (Homo sapiens) (P04150 whole entry, looked up, the tested form may be a part): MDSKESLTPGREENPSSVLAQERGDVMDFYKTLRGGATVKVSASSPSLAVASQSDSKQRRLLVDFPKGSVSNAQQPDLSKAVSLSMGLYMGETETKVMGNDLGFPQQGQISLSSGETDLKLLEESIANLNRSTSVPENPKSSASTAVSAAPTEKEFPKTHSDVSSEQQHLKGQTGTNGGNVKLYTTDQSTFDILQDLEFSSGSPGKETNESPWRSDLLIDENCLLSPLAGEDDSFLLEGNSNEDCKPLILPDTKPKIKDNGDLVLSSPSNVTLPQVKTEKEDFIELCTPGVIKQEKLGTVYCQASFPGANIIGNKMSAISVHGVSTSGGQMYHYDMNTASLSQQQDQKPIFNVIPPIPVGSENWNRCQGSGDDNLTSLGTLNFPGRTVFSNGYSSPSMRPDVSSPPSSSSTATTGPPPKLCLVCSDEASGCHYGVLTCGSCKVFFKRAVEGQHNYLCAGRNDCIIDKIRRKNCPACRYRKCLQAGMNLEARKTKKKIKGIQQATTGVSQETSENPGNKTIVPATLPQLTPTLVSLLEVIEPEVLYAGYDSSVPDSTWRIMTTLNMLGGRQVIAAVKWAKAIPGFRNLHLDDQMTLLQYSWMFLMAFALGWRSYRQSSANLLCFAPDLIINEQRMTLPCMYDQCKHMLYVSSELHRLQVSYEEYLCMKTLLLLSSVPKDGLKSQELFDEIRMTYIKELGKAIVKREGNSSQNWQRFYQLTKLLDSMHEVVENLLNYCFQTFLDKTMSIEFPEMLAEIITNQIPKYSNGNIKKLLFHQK

[7] = target: Glucocorticoid receptor (Homo sapiens) (UniProt P04150); test: GR-EFC Redistribution (AID 451; calls by dose curve; further: potency means the concentration at half of the fitted maximal effect); settings: CHO-K1 GR-EFC translocation, beta-gal luminescence, 2 h
Summary of the method: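 Translocation of GR-ED fusion to nuclear EA restores b-gal, read by luminescence after 1 h room-temperature detection. Engineered CHO-K1 biosensor cells, 1,000/well, exposed 2 h at 37 C to titrations up to 46 uM final.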

[8] = target: Mitogen-activated protein kinase 10 (Mus musculus) (UniProt Q61831); test: JNK3 AlphaScreen Assay (AID 530); settings: JNK3 lysate, c-Jun phosphorylation; series mostly up to 57.1 µM;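 further: kinase came from lysate of stimulated human HepG2 cells; signal reports phosphorylation of biotinylated GST-cJun 1-79 at Ser73 with 10 µM ATP; on the % scale 0 is the no-effect control and ±100 the full control effect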
Summary of the method: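 Room-temperature AlphaScreen kinase assay; pre-activated HepG2 lysate as JNK3 source, biotin-GST-cJun(1-79) substrate, 10 uM ATP, compound 15 min preincubation.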

[9] = target: 3',5'-cyclic-AMP phosphodiesterase 4B (Homo sapiens) (UniProt Q07343); test: qHTS Assay for Inhibitors of PDE-IV (AID 607; active means well fitted activation curve with a large enough effect in the main read-out, with a control signal flat, not every such curve was filed as active; further: % of control where 0% means no effect); settings: HEK293 ACTOne CNG channel cells, membrane potential fluorescence; series mostly up to 22.9 µM
Sequence of 3',5'-cyclic-AMP phosphodiesterase 4B (Homo sapiens) (Q07343 whole entry, looked up): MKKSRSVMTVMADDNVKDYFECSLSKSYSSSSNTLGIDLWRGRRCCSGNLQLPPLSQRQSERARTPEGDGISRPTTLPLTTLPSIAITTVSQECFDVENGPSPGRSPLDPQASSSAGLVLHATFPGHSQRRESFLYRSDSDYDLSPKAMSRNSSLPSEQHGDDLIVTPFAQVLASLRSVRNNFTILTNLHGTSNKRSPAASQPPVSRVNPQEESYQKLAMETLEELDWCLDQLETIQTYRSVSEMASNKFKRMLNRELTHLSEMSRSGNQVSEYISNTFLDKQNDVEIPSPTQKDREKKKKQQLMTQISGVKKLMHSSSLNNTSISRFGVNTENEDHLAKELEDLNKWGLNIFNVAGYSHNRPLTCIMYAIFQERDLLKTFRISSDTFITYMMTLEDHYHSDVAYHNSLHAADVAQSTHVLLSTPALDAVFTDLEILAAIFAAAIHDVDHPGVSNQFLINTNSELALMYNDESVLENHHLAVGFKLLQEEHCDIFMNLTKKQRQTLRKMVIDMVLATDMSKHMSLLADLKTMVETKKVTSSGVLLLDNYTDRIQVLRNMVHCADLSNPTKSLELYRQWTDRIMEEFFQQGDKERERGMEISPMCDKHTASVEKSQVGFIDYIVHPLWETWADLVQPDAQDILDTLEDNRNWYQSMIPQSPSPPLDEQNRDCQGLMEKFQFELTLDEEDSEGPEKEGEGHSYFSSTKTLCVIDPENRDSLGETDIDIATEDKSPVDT
Summary of the method: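 Cell-based read-out of cAMP via a modified cyclic nucleotide-gated channel and membrane potential dye (535/590 nm) in HEK293 cells expressing PDE4 endogenously. Compounds tested up to 22.9 uM final; 100 uM RO 20-1724 reference.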

[10] = qHTS Assay for Lipid Storage Modulators (AID 1519; calls by dose curve); settings: Drosophila S3 cells, BODIPY lipid droplet/cell ratio, laser cytometry, cells loaded with oleic acid; for activity change, negative = inhibition: at 57.5 µM (top of the series)
Summary of the method: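 Cells seeded at 5,000 per well were treated with compounds over a concentration series and loaded with oleic acid (400 uM, as added). Lipid droplet fluorescence (488 nm excitation, 500-530 nm channel) was read by laser-scanning cytometry and normalized to 20 uM Triacsin C.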

[11] = target: Dual specificity protein kinase CLK4 (Homo sapiens) (UniProt Q9HAZ1); test: qHTS Assay for Inhibitors of CDC-like Kinase 4 (ADP-FP Assay) (AID 1795; active means well fitted curve in the direction sought with a large enough effect; an effect the other way counts as inactive or inconclusive;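 further: recombinant human CLK4 phosphorylating RS repeat peptide at 1 µM ATP; on the % scale 0 is the no-effect control and ±100 the full control effect; nearly all actives have a fitted effect of over 60% in size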); settings: Transcreener ADP fluorescence polarization; series mostly up to 50 µM
Sequence of Dual specificity protein kinase CLK4 (Homo sapiens) (Q9HAZ1 whole entry, looked up): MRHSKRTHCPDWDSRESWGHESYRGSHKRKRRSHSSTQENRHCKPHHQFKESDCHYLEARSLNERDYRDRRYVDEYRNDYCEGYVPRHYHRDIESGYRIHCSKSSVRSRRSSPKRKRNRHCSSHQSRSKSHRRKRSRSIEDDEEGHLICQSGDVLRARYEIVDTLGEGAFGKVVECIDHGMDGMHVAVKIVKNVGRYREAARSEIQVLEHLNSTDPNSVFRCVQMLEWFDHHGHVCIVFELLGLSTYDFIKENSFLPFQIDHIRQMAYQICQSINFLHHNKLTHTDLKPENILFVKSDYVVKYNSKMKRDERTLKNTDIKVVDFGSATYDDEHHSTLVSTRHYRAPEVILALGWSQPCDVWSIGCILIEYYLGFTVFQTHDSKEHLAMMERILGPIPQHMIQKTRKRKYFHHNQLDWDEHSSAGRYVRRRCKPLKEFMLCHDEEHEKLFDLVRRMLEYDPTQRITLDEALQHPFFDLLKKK
Summary of the method: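 Clk4 6.25 nM; RS peptide 100 uM; ATP 1 uM; 25 mM Tris pH 7.5, 10 mM MgCl2; 1 h reaction. ADP detected via antibody/orange tracer FP displacement; TG003 positive control.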

[12] = target: Ubiquitin carboxyl-terminal hydrolase 1 (Homo sapiens) (UniProt O94782); test: Inhibitors of USP1/UAF1: Pilot qHTS (AID 504865; active means well fitted curve in the direction sought with a large enough effect; an effect the other way counts as inactive or inconclusive;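 further: rhodamine fluorescence freed from ubiquitin-rhodamine substrate followed over time; top concentration of the series differs between compounds; on the % scale 0 is the no-effect control and ±100 the full control effect; nearly all actives have a fitted effect of over 35% in size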); settings: purified USP1/UAF1, Ub-rhodamine cleavage fluorescence; series mostly up to 54.9 µM
Sequence of Ubiquitin carboxyl-terminal hydrolase 1 (Homo sapiens) (O94782 whole entry, looked up): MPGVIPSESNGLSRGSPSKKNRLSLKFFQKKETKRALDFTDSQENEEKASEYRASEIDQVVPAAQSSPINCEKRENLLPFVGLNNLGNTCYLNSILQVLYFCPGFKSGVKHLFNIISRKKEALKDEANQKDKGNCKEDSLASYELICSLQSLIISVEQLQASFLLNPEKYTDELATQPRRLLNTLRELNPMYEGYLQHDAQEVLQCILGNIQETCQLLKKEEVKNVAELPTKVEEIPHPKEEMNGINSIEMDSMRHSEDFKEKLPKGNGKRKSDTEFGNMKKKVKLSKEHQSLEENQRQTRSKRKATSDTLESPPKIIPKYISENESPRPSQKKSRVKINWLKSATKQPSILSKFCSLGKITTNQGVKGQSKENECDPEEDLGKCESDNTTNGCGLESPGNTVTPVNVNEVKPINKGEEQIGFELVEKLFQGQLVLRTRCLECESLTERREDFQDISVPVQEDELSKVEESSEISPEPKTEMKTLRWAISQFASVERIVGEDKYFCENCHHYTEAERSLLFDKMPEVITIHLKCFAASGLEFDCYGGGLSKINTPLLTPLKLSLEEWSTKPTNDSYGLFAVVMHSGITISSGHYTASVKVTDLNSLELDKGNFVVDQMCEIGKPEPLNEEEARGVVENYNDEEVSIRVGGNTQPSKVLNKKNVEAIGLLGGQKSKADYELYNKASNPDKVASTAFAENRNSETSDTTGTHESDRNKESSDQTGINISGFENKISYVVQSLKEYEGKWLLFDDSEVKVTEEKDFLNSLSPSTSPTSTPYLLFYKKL
Summary of the method: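 In 50mM HEPES pH 7.8 containing 0.5mM EDTA, 1mM TCEP, 0.1 mg/ml BSA and 0.01% Tween-20, 1nM USP1/UAF1 is exposed to compound for 15 min, then Ub-Rho (150nM final) is added and fluorescence is read over time.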

[13] = Primary qHTS for small molecule stabilizers of the endoplasmic reticulum resident proteome: Secreted ER Calcium Modulated Protein (SERCaMP) assay (AID 1508630; active means well fitted curve in the direction sought with a large enough effect; an effect the other way counts as inactive or inconclusive; further: on the % scale 0 is the no-effect control and ±100 the full control effect); settings: SH-SY5Y GLuc-SERCaMP (Gaussia luciferase released on ER calcium loss) secretion, thapsigargin, luminescence; series mostly up to 38.4 µM
Summary of the method: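 GLuc-SERCaMP-expressing SH-SY5Y cells, pretreated 16 h with compound, are challenged with thapsigargin to empty ER calcium stores; after 4 h, coelenterazine is added directly to the medium and luminescence is imaged.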

[14] = target: Dual specificity protein kinase CLK4 (Homo sapiens) (UniProt Q9HAZ1); test: qHTS Assay for Inhibitors of CDC-like Kinase 4 (ADP-Glo Assay) (AID 1771; active means well fitted curve in the direction sought with a large enough effect; an effect the other way counts as inactive or inconclusive; further: nearly all actives have a fitted effect of over 70% in size; further: potency means the concentration at half of the fitted maximal effect); settings: recombinant CLK4, ADP-Glo luminescence; series mostly up to 80 µM
Summary of the method: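 Kinase reaction: Clk4 at 25 nM, RS repeat peptide substrate at 100 uM, ATP at 1 uM, 1 hr, room temperature. Product ADP detected as luciferase signal via ADP-Glo.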

[15] = target: Cytochrome P450 3A4 (Homo sapiens) (UniProt P08684); test: qHTS Assay for Inhibitors and Substrates of Cytochrome P450 3A4 (AID 884; active means well fitted curve in the direction sought with a large enough effect; an effect the other way counts as inactive or inconclusive; further: potency means the concentration at half of the fitted maximal effect; nearly all actives have a fitted effect of over 50% in size); settings: recombinant CYP3A4, Luciferin-PPXE luminescence; series mostly up to 57.1 µM
Sequence of Cytochrome P450 3A4 (Homo sapiens) (P08684 whole entry, looked up): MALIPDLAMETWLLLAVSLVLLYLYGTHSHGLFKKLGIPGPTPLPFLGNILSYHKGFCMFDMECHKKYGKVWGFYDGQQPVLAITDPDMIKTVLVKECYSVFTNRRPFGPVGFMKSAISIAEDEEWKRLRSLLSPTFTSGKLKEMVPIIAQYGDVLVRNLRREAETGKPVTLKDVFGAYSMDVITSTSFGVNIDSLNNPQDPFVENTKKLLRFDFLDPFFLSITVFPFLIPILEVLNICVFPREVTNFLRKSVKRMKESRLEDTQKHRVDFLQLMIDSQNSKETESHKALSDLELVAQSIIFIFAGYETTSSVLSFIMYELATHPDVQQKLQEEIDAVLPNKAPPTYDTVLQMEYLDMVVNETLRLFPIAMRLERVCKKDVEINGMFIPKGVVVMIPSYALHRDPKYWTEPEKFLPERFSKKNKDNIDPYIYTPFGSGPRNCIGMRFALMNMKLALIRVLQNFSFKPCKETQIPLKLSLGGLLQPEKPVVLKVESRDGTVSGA
Summary of the method: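 20 nM human CYP3A4 with 25 uM Luciferin-PPXE (at KM) in 200 mM KPO4, preincubated 10 min with compound; NADPH regeneration started a 60 min RT reaction. Luciferin detected by luminescence, normalized to 57 uM ketoconazole as full inhibition.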

[16] = measured here: cell count channel max response
[17] = measured here: lipid channel max response

In the case of `COCCNc1cc(-c2c(C)noc2C)ncn1`, the Potency [1] is reported as > 11.4 µM (inactive), the activity change, negative = inhibition [2] is reported as -3.45% (inactive) and the Potency [3] is reported as 10 µM (active). The activity change, negative = inhibition [4] was 3.73% (inactive), the activity, negative = inhibition [5] was 0.472% (inactive) and the Potency [6] was > 46 µM (inactive). For the same molecule, the Potency [7] was > 46 µM (inactive), the outcome [8] was “inactive” and the Potency [9] was “inactive”. For the same molecule, the activity change, negative = inhibition [10] was 8.14% (inactive), the max response [10, 16] was 13% and the max response [10, 17] was 22.2%. The Potency [11] was “inactive”, the Potency [12] was “inactive” and the Potency [13] was “inactive”.

With `CN(C)Cc1ccccc1-c1nc(NC2CCNCC2)c2ccccc2n1` the Potency [1] was > 11.4 µM (inactive), the activity change, negative = inhibition [2] was 24.8% (inactive) and the activity change, negative = inhibition [4] was -15% (inactive). For the same molecule, the Potency [6] was > 46 µM (inactive), the Potency [7] was > 46 µM (inactive) and the outcome [8] was “inactive”. The Potency [9] was “inactive”, the activity change, negative = inhibition [10] was 2.42% (inactive) and the max response [10, 16] was 8.01%. The max response [10, 17] was 7.24%, the Potency [14] was “inactive” and the Potency [11] was “inactive”. The Potency [12] was “inactive” and the Potency [13] was “inactive”.

In the case of `Cn1c(=O)cnc2cnc(OCc3ccccc3)nc21`, the Potency [1] is reported as > 11.4 µM (inactive), the activity change, negative = inhibition [2] is reported as -10.8% (inactive) and the activity change, negative = inhibition [4] is reported as 0.699% (inactive). For the same molecule, the activity, negative = inhibition [5] was -10.5% (inactive), the Potency [6] was > 9.22 µM (inactive) and the Potency [7] was > 46 µM (inactive). For the same molecule, the outcome [8] was “inactive”, the Potency [9] was “inactive” and the activity change, negative = inhibition [10] was 9.09% (inactive). For the same molecule, the max response [10, 16] was 18.8%, the max response [10, 17] was 26% and the Potency [14] was 20 µM (active). For the same molecule, the Potency [12] was “inactive” and the Potency [13] was “inactive”.

For `CS(=O)(=O)Nc1cccc(-c2cncnc2Nc2ccc(F)cc2)c1`, the activity change, negative = inhibition [2] was -19.4% (inactive), the Potency [3] was 5.01 µM (active) and the activity change, negative = inhibition [4] was 26% (inactive). The activity, negative = inhibition [5] was 13.7% (inactive), the Potency [6] was > 46 µM (inactive) and the Potency [7] was > 46 µM (inactive). The outcome [8] was “inactive”, the Potency [9] was “inactive” and the Potency [15] was 0.316 µM (active). The activity change, negative = inhibition [10] was 8.07% (inactive), the max response [10, 16] was 21.9% and the max response [10, 17] was 26.3%. For the same molecule, the Potency [14] was 31.6 µM (active), the Potency [11] was “inactive” and the Potency [12] was “inactive”. The Potency [13] was “inactive”.

In the case of `Cc1nc2cnc(Nc3ccccc3)nc2n(C2CC2)c1=O`, the Potency [1] is reported as > 11.4 µM (inactive), the activity change, negative = inhibition [2] is reported as -25.6% (inactive) and the Potency [3] is reported as 1 µM (active). The activity change, negative = inhibition [4] was 1.3% (inactive), the activity, negative = inhibition [5] was -10.8% (inactive) and the Potency [6] was > 9.22 µM (inactive). The Potency [7] was > 46 µM (inactive), the outcome [8] was “inactive” and the Potency [9] was “inactive”. For the same molecule, the activity change, negative = inhibition [10] was -15.4% (inactive), the max response [10, 16] was -13.6% and the max response [10, 17] was -28.8%. The Potency [14] was 6.31 µM (active), the Potency [12] was “inactive” and the Potency [13] was “inactive”.

For `COc1ccccc1-c1ccc2ncnc(NC3CCNCC3)c2c1`, the Potency [1] was > 11.4 µM (inactive), the activity change, negative = inhibition [2] was 2.47% (inactive) and the activity change, negative = inhibition [4] was 5.17% (inactive). For the same molecule, the activity, negative = inhibition [5] was 3.74% (inactive), the Potency [6] was > 46 µM (inactive) and the Potency [7] was > 46 µM (inactive). For the same molecule, the outcome [8] was “inactive”, the Potency [9] was “inactive” and the activity change, negative = inhibition [10] was 4.79% (inactive). The max response [10, 16] was 10.6%, the max response [10, 17] was 12.3% and the Potency [14] was “inactive”. The Potency [11] was “inactive”, the Potency [12] was “inactive” and the Potency [13] was “inactive”.

— PubChem BioAssay (NCATS)
